Drawing on ChEMBL document CHEMBL1961873, “Compounds: GSK PKIS; Assays: Nanosyn kinase panel” (2012), this text covers inhibition for 16 compounds.

For assay [1], the system named is Proto-oncogene tyrosine-protein kinase receptor Ret (Homo sapiens), P07949 [Y791F]. The conditions noted are these: at 1 µM.
Assay [2] concerns the target Macrophage-stimulating protein receptor (Homo sapiens) (UniProt Q04912). The conditions noted are these: at 0.1 µM.
The target is the same in assay [3]. The conditions noted are these: at 1 µM.
In assay [4] the target is Proto-oncogene tyrosine-protein kinase ROS (Homo sapiens) (UniProt P08922). The conditions noted are these: at 0.1 µM.
Assay [5] has the same target. As to conditions: at 1 µM.
Assay [6] deals with Proto-oncogene tyrosine-protein kinase Src (Homo sapiens) (UniProt P12931). As to conditions: at 0.1 µM.
For assay [7] the target is unchanged. The conditions noted are these: at 1 µM.
In assay [8] the target is Tyrosine-protein kinase Srms (Homo sapiens) (UniProt Q9H3Y6). As to conditions: at 0.1 µM.
For assay [9] the target is unchanged. As to conditions: at 1 µM.
For assay [10], the target named is Tyrosine-protein kinase SYK (Homo sapiens) (UniProt P43405). The conditions noted are these: at 0.1 µM.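 Also: reported percentages are mean inhibition values for SYK.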

The term inhibition denotes the drop in the measured response relative to a control, in per cent.

Sequence of Proto-oncogene tyrosine-protein kinase receptor Ret (Homo sapiens), P07949 [Y791F] (P07949 whole entry Y791F): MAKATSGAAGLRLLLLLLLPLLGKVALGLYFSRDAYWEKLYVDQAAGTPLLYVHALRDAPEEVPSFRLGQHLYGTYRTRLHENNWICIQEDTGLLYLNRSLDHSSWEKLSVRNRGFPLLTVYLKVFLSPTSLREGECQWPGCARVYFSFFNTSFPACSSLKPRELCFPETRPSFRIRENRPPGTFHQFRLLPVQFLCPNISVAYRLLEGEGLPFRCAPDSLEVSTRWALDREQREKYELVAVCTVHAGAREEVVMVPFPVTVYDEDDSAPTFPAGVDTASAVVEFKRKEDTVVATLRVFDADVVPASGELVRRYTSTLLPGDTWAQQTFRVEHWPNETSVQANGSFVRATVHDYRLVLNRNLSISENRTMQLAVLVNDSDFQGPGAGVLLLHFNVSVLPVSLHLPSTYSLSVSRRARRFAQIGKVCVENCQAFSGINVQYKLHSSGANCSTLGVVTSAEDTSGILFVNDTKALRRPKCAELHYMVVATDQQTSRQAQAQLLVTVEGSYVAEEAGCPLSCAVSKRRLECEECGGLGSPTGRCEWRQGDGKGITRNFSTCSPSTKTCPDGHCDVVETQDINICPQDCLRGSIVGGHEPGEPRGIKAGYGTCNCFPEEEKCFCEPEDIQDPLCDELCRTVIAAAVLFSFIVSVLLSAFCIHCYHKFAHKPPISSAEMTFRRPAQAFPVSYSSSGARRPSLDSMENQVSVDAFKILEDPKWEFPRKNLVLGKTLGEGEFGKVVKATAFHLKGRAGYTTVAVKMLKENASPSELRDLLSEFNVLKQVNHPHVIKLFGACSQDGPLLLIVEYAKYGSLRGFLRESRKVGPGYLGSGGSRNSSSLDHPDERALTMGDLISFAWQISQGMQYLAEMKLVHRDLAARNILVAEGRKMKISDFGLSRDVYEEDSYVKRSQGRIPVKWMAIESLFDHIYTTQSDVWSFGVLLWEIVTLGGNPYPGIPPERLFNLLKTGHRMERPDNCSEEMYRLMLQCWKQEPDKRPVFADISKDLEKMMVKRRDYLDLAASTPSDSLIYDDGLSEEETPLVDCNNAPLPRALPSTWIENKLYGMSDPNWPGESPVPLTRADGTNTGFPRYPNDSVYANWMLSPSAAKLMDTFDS
Sequence of Macrophage-stimulating protein receptor (Homo sapiens) (Q04912 25-304 limits assumed): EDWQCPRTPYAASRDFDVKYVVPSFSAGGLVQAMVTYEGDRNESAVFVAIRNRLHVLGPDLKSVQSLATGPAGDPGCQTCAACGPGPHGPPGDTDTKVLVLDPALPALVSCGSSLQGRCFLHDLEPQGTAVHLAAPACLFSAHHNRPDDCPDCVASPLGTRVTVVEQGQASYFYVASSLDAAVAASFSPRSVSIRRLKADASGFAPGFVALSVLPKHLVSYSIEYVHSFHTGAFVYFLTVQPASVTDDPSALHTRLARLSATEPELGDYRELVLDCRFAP
Sequence of Macrophage-stimulating protein receptor (Homo sapiens) (Q04912 310-1400 limits assumed): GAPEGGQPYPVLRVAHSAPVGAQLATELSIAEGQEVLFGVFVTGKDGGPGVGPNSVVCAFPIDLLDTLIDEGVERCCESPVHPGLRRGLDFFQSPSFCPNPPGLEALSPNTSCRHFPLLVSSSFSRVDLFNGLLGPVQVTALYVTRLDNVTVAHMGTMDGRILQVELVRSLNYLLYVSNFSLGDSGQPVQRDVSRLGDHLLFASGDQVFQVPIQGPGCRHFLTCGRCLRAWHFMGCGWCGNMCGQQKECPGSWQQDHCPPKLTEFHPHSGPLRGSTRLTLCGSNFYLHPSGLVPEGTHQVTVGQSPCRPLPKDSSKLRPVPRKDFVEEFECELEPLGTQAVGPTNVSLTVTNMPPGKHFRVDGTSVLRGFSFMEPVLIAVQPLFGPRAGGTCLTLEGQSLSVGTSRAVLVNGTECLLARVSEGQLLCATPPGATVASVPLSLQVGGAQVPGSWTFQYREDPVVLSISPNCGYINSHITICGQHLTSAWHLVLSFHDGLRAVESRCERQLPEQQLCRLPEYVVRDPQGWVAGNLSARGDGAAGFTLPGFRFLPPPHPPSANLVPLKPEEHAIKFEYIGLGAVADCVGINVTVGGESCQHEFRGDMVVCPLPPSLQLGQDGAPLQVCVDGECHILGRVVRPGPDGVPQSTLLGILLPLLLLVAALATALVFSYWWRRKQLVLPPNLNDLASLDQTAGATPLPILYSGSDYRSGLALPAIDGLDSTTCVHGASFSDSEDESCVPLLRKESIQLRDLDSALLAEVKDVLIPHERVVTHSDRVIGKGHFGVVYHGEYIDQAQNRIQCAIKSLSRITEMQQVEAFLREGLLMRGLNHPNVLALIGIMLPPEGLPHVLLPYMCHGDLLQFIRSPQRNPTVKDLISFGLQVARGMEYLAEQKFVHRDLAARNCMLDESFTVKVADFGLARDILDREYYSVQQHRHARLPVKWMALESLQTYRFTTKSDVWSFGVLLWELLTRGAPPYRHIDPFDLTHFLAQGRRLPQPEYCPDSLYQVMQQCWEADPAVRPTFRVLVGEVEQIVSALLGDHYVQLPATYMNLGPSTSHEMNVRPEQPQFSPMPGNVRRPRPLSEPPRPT
Sequence of Proto-oncogene tyrosine-protein kinase ROS (Homo sapiens) (P08922 whole entry): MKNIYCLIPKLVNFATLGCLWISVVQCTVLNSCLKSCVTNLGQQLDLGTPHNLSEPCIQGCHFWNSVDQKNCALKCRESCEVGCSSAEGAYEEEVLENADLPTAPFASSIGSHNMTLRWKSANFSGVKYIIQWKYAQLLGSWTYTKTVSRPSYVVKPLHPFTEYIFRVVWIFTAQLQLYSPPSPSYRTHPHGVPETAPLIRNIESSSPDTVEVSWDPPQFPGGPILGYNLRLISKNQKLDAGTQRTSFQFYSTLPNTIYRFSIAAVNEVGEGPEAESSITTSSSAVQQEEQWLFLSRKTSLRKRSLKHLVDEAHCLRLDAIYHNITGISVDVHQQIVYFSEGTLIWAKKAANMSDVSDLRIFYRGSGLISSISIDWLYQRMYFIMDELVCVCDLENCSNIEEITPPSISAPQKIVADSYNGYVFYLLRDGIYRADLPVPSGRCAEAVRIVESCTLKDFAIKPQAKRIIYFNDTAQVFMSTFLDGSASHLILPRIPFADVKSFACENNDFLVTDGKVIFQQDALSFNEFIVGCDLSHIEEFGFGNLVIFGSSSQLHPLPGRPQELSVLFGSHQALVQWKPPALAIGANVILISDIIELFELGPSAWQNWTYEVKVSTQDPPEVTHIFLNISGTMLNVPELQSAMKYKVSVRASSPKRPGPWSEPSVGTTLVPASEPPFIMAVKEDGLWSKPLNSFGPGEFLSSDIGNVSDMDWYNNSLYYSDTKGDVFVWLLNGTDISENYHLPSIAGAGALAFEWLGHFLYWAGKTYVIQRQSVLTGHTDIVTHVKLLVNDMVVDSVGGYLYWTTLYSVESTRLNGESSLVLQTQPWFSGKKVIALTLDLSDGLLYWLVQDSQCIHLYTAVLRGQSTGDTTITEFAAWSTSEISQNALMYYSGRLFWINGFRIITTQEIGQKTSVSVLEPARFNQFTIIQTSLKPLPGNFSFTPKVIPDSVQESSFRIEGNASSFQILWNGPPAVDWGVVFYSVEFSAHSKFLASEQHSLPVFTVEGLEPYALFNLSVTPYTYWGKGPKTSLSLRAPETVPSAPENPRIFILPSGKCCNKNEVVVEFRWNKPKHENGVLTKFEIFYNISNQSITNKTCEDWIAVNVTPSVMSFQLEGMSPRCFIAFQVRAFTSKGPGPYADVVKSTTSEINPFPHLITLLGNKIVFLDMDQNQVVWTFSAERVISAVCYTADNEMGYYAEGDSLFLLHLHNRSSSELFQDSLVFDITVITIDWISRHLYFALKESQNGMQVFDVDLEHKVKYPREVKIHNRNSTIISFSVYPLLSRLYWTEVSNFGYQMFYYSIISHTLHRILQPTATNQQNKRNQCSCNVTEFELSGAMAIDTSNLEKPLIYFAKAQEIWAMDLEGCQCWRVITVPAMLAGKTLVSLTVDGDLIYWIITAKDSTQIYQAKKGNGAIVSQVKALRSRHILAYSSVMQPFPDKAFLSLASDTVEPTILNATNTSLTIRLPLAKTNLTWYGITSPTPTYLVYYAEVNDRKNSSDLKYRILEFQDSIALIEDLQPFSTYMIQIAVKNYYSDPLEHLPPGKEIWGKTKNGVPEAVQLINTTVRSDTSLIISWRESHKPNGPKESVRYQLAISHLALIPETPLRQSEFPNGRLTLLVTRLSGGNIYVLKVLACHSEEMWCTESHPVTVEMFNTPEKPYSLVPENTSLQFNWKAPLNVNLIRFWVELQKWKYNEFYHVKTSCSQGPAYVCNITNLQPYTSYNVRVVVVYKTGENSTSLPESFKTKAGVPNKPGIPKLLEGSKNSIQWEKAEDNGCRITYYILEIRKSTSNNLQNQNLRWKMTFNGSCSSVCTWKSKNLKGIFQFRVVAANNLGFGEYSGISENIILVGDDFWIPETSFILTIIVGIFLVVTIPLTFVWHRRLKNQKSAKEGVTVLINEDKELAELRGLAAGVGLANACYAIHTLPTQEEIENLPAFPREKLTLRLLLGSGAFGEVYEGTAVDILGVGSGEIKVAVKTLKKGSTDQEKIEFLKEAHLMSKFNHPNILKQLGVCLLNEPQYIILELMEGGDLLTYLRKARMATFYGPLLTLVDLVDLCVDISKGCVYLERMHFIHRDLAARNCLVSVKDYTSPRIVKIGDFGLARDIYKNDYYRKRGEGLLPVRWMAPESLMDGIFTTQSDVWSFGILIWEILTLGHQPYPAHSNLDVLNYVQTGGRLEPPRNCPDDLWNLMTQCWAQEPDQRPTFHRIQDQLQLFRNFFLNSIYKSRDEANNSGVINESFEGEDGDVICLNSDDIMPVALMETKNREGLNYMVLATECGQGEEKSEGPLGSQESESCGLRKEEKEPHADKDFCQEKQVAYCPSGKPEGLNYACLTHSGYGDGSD

As for `Nc1nccc(C#Cc2cncnc2Nc2ccc(OCc3cccc(F)c3)c(Cl)c2)n1`, the inhibition was 10.5% in assay [1]; -0.99% in [2]; 9.09% in assay [3]; 7.35% in assay [4]; 16.2% in [5]; 0.36% in assay [6]. The inhibition in [7] is 7.62%; in assay [8], 0.29%; in assay [9] it was -3.68%; in assay [10] it was -6.1%.

With `CCCN1CCCC(c2ccc(Nc3nc(Nc4cc(F)ccc4C(N)=O)c4cc[nH]c4n3)c(OC)c2)C1` (centres undefined), the inhibition in [1] is 23.6%; in assay [2] it was 0.58%; in [3], 13.1%; in assay [4], 63.8%; in assay [5], 81.2%; in [6], -0.17%. The inhibition in [7] was found to be 14.6%; in assay [8] it was 1.99%; in assay [9], 22.1%.

With `O=C(Nc1ccc(Oc2ccc3[nH]c(NC(=O)c4ccco4)nc3c2)cc1)Nc1cc(C(F)(F)F)ccc1F`, the inhibition is 82.3% in assay [1]; -2.7% in assay [2]; 17.2% in assay [3]; 0.05% in assay [4]; 11.1% in assay [5]; 7.67% in assay [6]. Moreover, the inhibition in [7] is 37%; in assay [8] it was 3.74%; in assay [9] it was -0.11%; in assay [10], 1.01%.

As to `NS(=O)(=O)c1cccc(-c2cc3ccncc3cc2OCc2ccccc2)c1`, the inhibition in assay [1] was 18%; in assay [2] it was 3.72%; in assay [3] it was -2.44%; in assay [4], 10.8%; in assay [5], 17.1%; in assay [6], 5.87%. Further, the inhibition was 11.2% in [7], -1.16% in assay [8], -2.93% in assay [9] and -6.65% in assay [10].

Take `COC(=O)Nc1nc2cc(Oc3ccc(NC(=O)Nc4cccc(Br)c4)cc3)ccc2[nH]1`: the inhibition in [1] was found to be 84.4%; in [2], 1.47%; in assay [3] it was 2.5%; in [4], 4.26%; in assay [5], 3.1%; in assay [6] it was 3.27%. Moreover, the inhibition in assay [7] is 6.9%; in assay [8], 2.26%; in assay [9], 3.49%; in assay [10], -1.46%.

Take `COc1cc(Nc2nccc(-c3cnn4ncccc34)n2)cc(OC)c1`: the inhibition in [1] is 33.6%; in [2] it was 4%; in [3], 22.3%; in [4] it was 57%; in [5] it was 87%; in assay [6] it was 17.1%. For the same compound, the inhibition in assay [7] was 63.9%; in assay [8], 0.34%; in assay [9] it was 6.85%; in [10], -0.4%.

On to `CCS(=O)(=O)c1ccc(OC)c(Nc2ncc(-c3cccc(OC)c3)o2)c1`, for which the inhibition stood at 67.1% in assay [1]; 3.89% in assay [2]; 3.42% in assay [3]; 9.78% in [4]; 43.3% in assay [5]; 30.7% in [6]. For the same compound, the inhibition was 79.4% in [7], 2.74% in assay [8], 30.6% in assay [9] and -0.11% in [10].

Regarding `ON=C1CCc2cc(-c3nc(C4CCNCC4)[nH]c3-c3ccncc3)ccc21`, the inhibition in [1] was 8.46%; in assay [2], -6.87%; in assay [3], 1.8%; in [4], 1.07%; in assay [5], 2.47%; in [6] it was 2.03%. The inhibition in assay [7] was 0.66%; in [8] it was 0%; in assay [9], -2.67%; in [10], 2.82%.

On to `NS(=O)(=O)c1ccc(Nc2cc(-c3cccc(O)c3)n[nH]2)cc1`, for which the inhibition in assay [1] worked out at 26.2%; in assay [2], 5.75%; in assay [3] it was 0.78%; in assay [4] it was 6.66%; in [5] it was 12.1%; in [6] it was 3.91%. The inhibition in [7] was 11.9%; in assay [8] it was -2.79%; in assay [9], -7.29%; in assay [10] it was -3.9%.

Regarding `Cc1ccc(O)cc1Nc1ccnc2ccc(S(C)(=O)=O)cc12`, the inhibition in assay [1] was determined as 89.5%; in assay [2], 5.15%; in assay [3], 6.07%; in assay [4], 5.41%; in assay [5], 8.68%; in assay [6] it was 92.2%. Besides, the inhibition in assay [7] is 95.1%; in assay [8] it was 27.4%; in [9], 69%; in assay [10], -7.79%.

Regarding `CCS(=O)(=O)c1ccc(OC)c(Nc2nccc(N(C)c3ccc4c(C)n[nH]c4c3)n2)c1`, the inhibition in assay [1] was 80.2%; in assay [2], 2.28%; in assay [3] it was 11.8%; in assay [4], 12.1%; in [5], 51.3%; in [6] it was 42.5%. In addition, the inhibition is 81.2% in assay [7], 11.4% in assay [8], 50.3% in [9] and -1.92% in [10].

Take `COc1ccc2ncnc(Nc3ccc(OCc4ccccc4)cc3)c2c1`: the inhibition in assay [1] was 11.5%; in assay [2] it was 2.03%; in [3], 4.46%; in assay [4] it was 1.06%; in assay [5], 3.14%; in [6], 2.84%. For the same compound, the inhibition in assay [7] was 8.82%; in assay [8] it was -1.19%; in assay [9], 0.6%; in assay [10], -3.74%.

As to `CN(C)C(=O)O[C@H]1CN[C@H](C#Cc2cc3ncnc(Nc4ccc(OCc5cccc(F)c5)c(Cl)c4)c3s2)C1`, the inhibition in [1] came to 9.1%; in assay [2], 1.31%; in assay [3] it was 5.82%; in assay [4] it was 4.25%; in assay [5], 4.65%; in assay [6] it was 3.86%. Moreover, the inhibition in assay [7] was 6.56%; in assay [8], 0.59%; in [9], 0.93%; in [10], -7.75%.

Turning to `NS(=O)(=O)c1cccc(Nc2cc(-c3ccc(F)cc3)n[nH]2)c1`, the inhibition in assay [1] is 23.6%; in assay [2], -6.54%; in assay [3], 8.51%; in [4], 4.34%; in assay [5], 4.36%; in [6], 3.21%. The inhibition was 10.4% in [7], -0.24% in assay [8], 2.26% in assay [9] and -3.53% in [10].

For `Cc1ccc2c(c1)/C(=N/Nc1ccc(S(N)(=O)=O)cc1)C(=O)N2`, the inhibition in [1] was 18.2%; in assay [2], -3.95%; in assay [3] it was -1.57%; in assay [4], 2.42%; in assay [5], 4.27%; in [6], 0.59%. The inhibition is 6.44% in [7], -1.38% in [8], -2.68% in [9] and 2.17% in [10].

Turning to `Cc1ccc(C(=O)NC2CC2)cc1-c1ccc2[nH]ncc2c1`, the inhibition in assay [1] is -0.71%; in [2], -3.31%; in [3] it was -6.03%; in [4], 0.92%; in [5], 1.49%; in [6], -6.61%. The inhibition in [7] was -7.08%; in assay [8] it was -1.77%; in [9] it was 0.94%; in assay [10], -1.71%.
